TDP1 cell noCPT: qHTS for Inhibitors of human tyrosyl-DNA phosphodiesterase 1 (TDP1): qHTS in cells in absence of CPT | DT40 Tdp1-/- hTDP1 cells, no CPT, ATP luminescence, 48 h | Potency, µM (top dose mostly 46.2 µM), without a hit: at the highest dose activity change, negative = growth inhibition, actives largely listed as inhibitors | 15% of 420,000 active | AID 686978, 2013; note: potency is the fitted concentration of half-maximal effect; % is set by controls: 0 for no effect and ±100 for the full control effect; nearly all actives have a fitted effect of over 55% in size
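Luminescent ATP content (CellTiter-Glo) served as the growth readout. Knockout chicken DT40 cells expressing human TDP1 were exposed to compounds without camptothecin for a minimum 48 hr at 37 °C.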
TGFb SMAD3 inh: TGF-b pathway inhibition. Potency, µM (doses to about 46.1 µM), inactives show at the highest dose activity, negative = inhibition, usual class: inhibitors. HepG2 CAGA-GFP TGF-b/SMAD3 reporter, GFP fluorescence, 18 h; TGF-beta stimulated, 500 pg/mL final. AID 588855. 1.2% of 410,000 active; note: potency is the fitted concentration of half-maximal effect; % is set by controls: 0 for no effect and ±100 for the full control effect; nearly all actives have a fitted effect of over 65% in size
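Inhibition of TGF-beta-driven CAGA-GFP reporter expression in HEPG2 cells is measured by cellular GFP fluorescence after 18 h stimulation with 500 pg/mL recombinant TGF-beta in 1% FBS medium at 37 degrees C.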
TDP1 cell CPT: growth inhibition of DT40 Tdp1-/-;hTDP1 cells with camptothecin (screen for TDP1 inhibitors) | chicken DT40 Tdp1-/-;hTDP1 cells + 20 nM CPT, ATP luminescence, 48 h | Potency, µM (doses to about 46.2 µM), for the others: top-dose activity change, negative = growth inhibition, most hits filed as inhibitors | 12% of 420,000 active; note: potency is the fitted concentration of half-maximal effect; % is set by controls: 0 for no effect and ±100 for the full control effect; nearly all actives have a fitted effect of over 55% in size
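Chicken DT40 Tdp1-/- cells complemented with human TDP1, 400 cells/well, exposed to compounds plus 20 nM camptothecin for at least 48 h at 37 C; viability read as ATP content by CellTiter-Glo luminescence.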
HepG2 viability: HepG2 cytotoxicity, counter-screen for TGF-b inhibitors; HepG2 CAGA-GFP viability, ATP luminescence, 18 h; Potency, µM (top dose mostly 46.1 µM), without a hit: at the highest dose activity change, negative = cytotoxicity, actives largely listed as cytotoxic; 0.76% of 410,000 active; AID 588856; note: potency is the fitted concentration of half-maximal effect
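HepG2 CAGA-GFP cells (1000/well, DMEM with 1% FBS) received compound, then TGF-beta at 500 pg/mL final, and were incubated 18 hours at 37 degrees C. Viability was read by CellTiter-Glo luminescence. Media-only wells were set as complete cell-killing and DMSO as no toxicity.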
TDP1 block: inhibitors of human tyrosyl-DNA phosphodiesterase TDP1. recombinant TDP1, AlphaScreen DNA substrate cleavage. Potency, µM (top dose mostly 130 µM), without a hit: top-dose activity change, negative = inhibition, actives largely listed as inhibitors. 0.28% of 350,000 active. AID 485290; note: potency is the fitted concentration of half-maximal effect; % is set by controls: 0 for no effect and ±100 for the full control effect; nearly all actives have a fitted effect of over 40% in size
Target sequence (Q9NUW8 whole entry, looked up): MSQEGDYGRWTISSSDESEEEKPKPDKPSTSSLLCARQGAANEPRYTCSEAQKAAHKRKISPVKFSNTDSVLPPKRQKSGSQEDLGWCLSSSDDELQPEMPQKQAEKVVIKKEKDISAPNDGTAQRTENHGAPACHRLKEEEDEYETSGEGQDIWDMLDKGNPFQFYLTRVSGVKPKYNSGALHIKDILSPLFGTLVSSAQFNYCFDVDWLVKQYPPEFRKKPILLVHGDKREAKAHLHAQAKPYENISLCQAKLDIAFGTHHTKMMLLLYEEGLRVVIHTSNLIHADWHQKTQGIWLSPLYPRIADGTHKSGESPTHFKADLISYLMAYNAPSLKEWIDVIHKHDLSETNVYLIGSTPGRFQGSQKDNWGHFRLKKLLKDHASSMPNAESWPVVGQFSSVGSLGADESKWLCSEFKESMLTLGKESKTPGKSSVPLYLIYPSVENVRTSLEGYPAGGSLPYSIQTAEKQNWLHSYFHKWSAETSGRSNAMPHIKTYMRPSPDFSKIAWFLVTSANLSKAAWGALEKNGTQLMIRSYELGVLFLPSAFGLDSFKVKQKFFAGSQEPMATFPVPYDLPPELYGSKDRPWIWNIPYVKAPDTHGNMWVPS
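Enzyme-compound mixtures sat 15 min at room temperature, followed by a 5 min reaction with 15 nM final substrate and 10 min with AlphaScreen beads. Recombinant human Tdp1 was used at 1 nM final.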
IL-1B inflam inh: blocks inflammasome-driven IL-1 beta release; 4.7% of 360,000 active; AID 743279; activity change, % at 57.5 µM; THP-1 LPS/ATP IL-1B secretion, AlphaLISA, 16 h; stronger effect = lower value; in the data active = activity change below about -50%; inconclusive = mostly about -30% to -49%; note: % is set by controls: 0 for no effect and ±100 for the full control effect
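THP-1 cells pretreated 1 hr with compounds (up to 57.5 uM final), then stimulated with LPS (250 ng/mL final) plus ATP (1.25 mM final); secreted IL-1B measured by AlphaLISA after 16 hr, decreased signal indicating inhibition.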
* = called active by the depositor; ? = inconclusive; . = no result shown; [ ] = another dose, or the depositor's remark. An excerpt weighted towards active compounds, which were near 18% of everything screened. Unless noted, calls come from the whole dose curve; as a rule, active = well fitted curve in the direction sought with a large enough effect; inconclusive = small, poorly fitted or top-dose-only effect, or another doubt; inactive = no such curve, though single readings can be large; an effect the other way counts as inactive or inconclusive.

SMILES | TDP1 cell noCPT | TGFb SMAD3 inh | TDP1 cell CPT | HepG2 viability | TDP1 block | IL-1B inflam inh
O=C(CSc1nnc(-c2ccncc2)n1-c1ccccc1)N1CCN(c2ccc(Cl)cc2)CC1 | 18µM* | -21% | ? | -10% | 3% | 14
CC(CC(=O)Nc1ccc(F)c([N+](=O)[O-])c1)c1ccccc1 (configuration not stated) | ? | -2% | ? | 14% | 3% | -29
COc1ccc(C2c3c(n(C)c4ccccc34)C(=O)N2CC(=O)Nc2cccc(F)c2)cc1 (configuration not stated) | ? | 0% | ? | -17% | 3% | .
CC[C@]12c3[nH]c4cc(-c5ccco5)ccc4c3CCN1C(=O)[C@@H](CC(=O)NCCCN(C)C)C[C@@H]2C(=O)N1CCN(C(=O)c2ccco2)CC1 | -25% | 0% | -4% | 0% | . | 11
C=C(C)CN(CC)c1ccc(N2C(=O)CCCC2=O)cc1[N+](=O)[O-] | ? | 1% | -11% | 5% | . | 17
COc1ccc(-c2cnnc(N/N=C/c3ccc(O)cc3)n2)cc1 | 12µM* | -1% | ? | -19% | 0% | ?
Cc1ccnc(NS(=O)(=O)c2ccc(NC(=O)c3cc(=O)c4ccc(C)c(C)c4o3)cc2)n1 | ? | 3% | -25% | 0% | 7% | .
Cc1nc(Sc2nnnn2C2CC2)c2c(-c3ccccc3)csc2n1 | 11µM* | 10% | ? | 3% | . | .
O=C(CCCc1nc(-c2ccccc2)no1)Nc1cc(C(F)(F)F)cc(C(F)(F)F)c1 | 23µM* | ? | ? | -49% | 1% | .
Cc1cccc(NS(=O)(=O)c2cc(C(=O)OC(C)C(=O)NCc3ccc4c(c3)OCO4)ccc2C)c1 (configuration not stated) | 16µM* | ? | 18µM* | -41% | -3% | 0
CN(C)C(=O)c1ccc(-c2ccc3ncnc(NC4CCNCC4)c3c2)cc1 | -3% | . | 7% | . | -4% | .
Cc1csc(SCC(=O)Nc2cc(F)ccc2C)n1 | ? | -1% | -22% | -21% | . | 17
NCCCCCCNc1nc2c(N)ncnc2n1[C@@H]1O[C@@H]2COP(=O)(O)O[C@H]2[C@H]1O | . | . | . | . | -12% | .
Cc1ccc2c(c1)N(CC(=O)NCc1cccc(Cl)c1)C(=O)c1cccnc1O2 | ? | ? | ? | -4% | -2% | .
COc1ccc(-c2ccc(OC)c(C3C4C=CCCC4(C)C(=O)N3Cc3ccccc3)c2)cc1 (configuration not stated) | . | -4% | . | 1% | 9% | .
CCC(=O)N1CCN(c2ccc(Cl)cc2NC(=O)c2ccc([N+](=O)[O-])o2)CC1 | ? | ? | 18µM* | -14% | 3% | 3
CCOC(=O)C1=C(N)c2ccccc2CC1C1CCCC1 (configuration not stated) | ? | 13µM* | 26µM* | -116% | 6% | -8
CCn1c(Cn2nnc(-c3ccccc3)n2)nnc1SCc1ccc(Cl)c(Cl)c1 | 23µM* | ? | 21µM* | -9% | 0% | -1
CSc1cc2c(s1)c1cnn(Cc3cccc(O)c3)c(=O)c1n2C | . | . | . | . | 1% | .
COc1ccccc1-c1nc(N2CCOCC2)c2ccccc2n1 | -27% | . | -2% | . | . | .
CC(C)(C)NC(=O)NC(=O)C[n+]1ccc(Cc2ccc([N+](=O)[O-])cc2)cc1 | 2.1µM* | -2% | 4.1µM* | 3.2µM* | . | ?
COC(=O)c1cc(CNC(=O)c2cccc(Cl)c2Cl)ccc1OC | . | . | . | . | 0% | .
Nc1cc(S(=O)(=O)Nc2cc(Cl)ccc2Cl)ccc1N1CCCC1 | -10% | -28% | ? | -6% | 11% | 37
CCC1NC(=O)c2cc3ccccc3cc2-n2c1nc1ccc(OC)cc1c2=O (configuration not stated) | ? | -14% | ? | -13% | . | -29
COc1cc(OC)cc(C(=O)NCC(=O)NCCN2C(=O)S/C(=C\c3ccc4c(c3)OCO4)C2=O)c1 | 18µM* | 14% | ? | 2% | . | -54*
SMILES | TDP1 cell noCPT | TGFb SMAD3 inh | TDP1 cell CPT | HepG2 viability | TDP1 block | IL-1B inflam inh
OC(c1cccc(Cl)c1)c1ncc(-c2ccc(Oc3ccccc3)cc2)[nH]1 (configuration not stated) | ? | 18µM* | ? | 11µM* | . | -52*
CCc1nc2ccc(C(=O)NCc3ccccc3OC)cn2c1N(C=O)CCC(C)C | 16µM* | 11% | 23µM* | 3% | . | -9
Cc1ccc(/C([O-])=C(/C(=S)NCc2ccc3c(c2)OCO3)[n+]2ccc(N(C)C)cc2)c(C)c1 | ? | 0% | ? | 0% | 8% | -68*
O=C(NC1CCCCCC1)c1ccc(CS(=O)c2cccc(Cl)c2)o1 (configuration not stated) | ? | -23% | ? | -3% | 0% | .
COc1ccc(CN2C(=O)c3ccccc3C2=O)cc1C(=O)Nc1ccccc1N1CCOCC1 | 16µM* | -10% | ? | -14% | 11% | 77
COCCCNC(=O)c1ccc2nc([C@@H]3O[C@H](CO)[C@H](O)[C@H](O)[C@H]3O)[nH]c2c1 | -2% | -7% | -13% | 17% | . | 43
O=C(NNC(=O)c1ccc(Br)s1)NC1CCCCC1 | -4% | 11% | -15% | -4% | 56µM* | 0
Cc1ccc(NC(=O)c2ccccc2NS(=O)(=O)c2ccc(Cl)s2)cc1 | 15µM* | ? | 23µM* | -69% | 6% | -4
NS(=O)(=O)c1cc(C(=O)N2CCNC(=O)C2)ccc1Cl | 17% | 2% | 1% | 10% | -12%[0.0935 µM] | 18
CC(C)(C)OC(=O)N1CCC(c2c(C(=O)NCCN3CCC(Cc4ccccc4)CC3)cnn2-c2cccc(Cl)c2)CC1 | 3.7µM* | ? | 5.8µM* | 7.1µM* | 5% | .
C[C@@H]1[C@@H](Sc2ccccc2)CC(=O)O[C@@H]1c1ccc(-c2ccccc2)cc1 | 7.3µM* | ? | 8.2µM* | 11µM* | 4% | -102*
CCc1ccccc1Nc1sc(C(=O)c2cccc(OC)c2)c(N)c1S(=O)(=O)c1ccccc1 | ? | 0% | ? | 8% | 3% | .
CC(C)CC(=O)Nc1c(C(=O)N2CCN(c3ccccc3)CC2)oc2ccccc12 | 21µM* | -17% | 15µM* | -14% | 11% | .
CCCN(CC(=O)Nc1ccccc1C)C(=O)c1cnc(C)cn1 | 4% | 0% | 12% | -2% | . | 12

Screening data as filed in PubChem BioAssay.
